# Source: PubChem (National Center for Advancing Translational Sciences (NCATS))
# HT1080 IDH1KD tx: qHTS for induction of synthetic lethality in tumor cells producing 2HG: qHTS for the HT-1080-IDH1KD cell line | 360,000 tested, 2% active | HT-1080 IDH1 knockdown viability, ATP luminescence, 48 h | Potency, µM (series often up to 46.1 µM), without a hit: at the top dose activity, negative = toxicity, hits mostly cytotoxic;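 further: 0% = DMSO wells and -100% = cell-free medium wells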
#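 In this qHTS, HT-1080 cells depleted of IDH1 are exposed for 48 h at 37 °C to compound titrations. Toxicity is scored from CellTiter-Glo luminescence, with DMSO as full viability and medium alone as none.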
# HT1080-NT tox: qHTS for induction of synthetic lethality in tumor cells producing 2HG: qHTS for the HT-1080-NT fibrosarcoma cell line; HT-1080-NT fibrosarcoma viability, CellTiter-Glo ATP luminescence, 48 h; Potency, µM (highest dose often 46.1 µM), inactives show at the top dose activity, negative = less viability, hits mostly cytotoxic; 360,000 tested, 1.6% active; AID 686970, 2013;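 further: NT is the 2HG producing partner of a matched IDH1 knockdown line; 0% = DMSO-treated cells and -100% = media-only wells without cells; nearly all actives have a fitted effect of over 55% in size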
#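 HT-1080-NT fibrosarcoma cells (2HG-overproducing), 750 cells/well in RPMI with 5% FBS, dosed after 2 h and incubated 48 h at 37C. CellTiter-Glo luminescence normalized to DMSO and no-cell wells; concentration-response curves fitted and classed.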
# KB-V1 cytotox: qHTS assay for MDR1-selective chemotherapeutics: Primary screen using the drug-selected MDR subline cells KB-V1; KB-V1 MDR cells viability, CellTiter-Glo, 72 h; Potency, µM (titrated, usually from 46.1 µM), actives largely listed as cytotoxic; 400,000 tested, 3.4% active; further: nearly all actives have a fitted effect of over 60% in size
#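 Cells of the MDR subline KB-V1 are plated, dosed with compound at multiple concentrations, and incubated 72 h at 37 degrees C; CellTiter-Glo is then added and luminescence read after 10 min.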
# KB-3-1 tox: qHTS assay for MDR1-selective chemotherapeutics: Primary screen using the parental adenocarcinoma cell KB-3-1. Potency, µM (doses to about 46.1 µM), most hits filed as cytotoxic. KB-3-1 viability, CellTiter-Glo ATP luminescence, 72 h. 400,000 tested, 1.4% active. AID 1347075, 2019; further: nearly all actives have a fitted effect of over 60% in size
#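 Viability of parental KB-3-1 cells, measured by CellTiter-Glo luminescence, followed a 72 h incubation at 37 °C with pinned compounds in phenol-red-free DMEM containing 10% FBS.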
# The depositor's hits bear a star; i = inactive; u = inconclusive; x = no result given; ! = a repeat was not active. In the library only some 5.7% were active in any assay of this set; here they are far more common. The call rests on the fitted dose curve; in most records, active means well fitted curve in the direction sought with a large enough effect; inconclusive means small, poorly fitted or top-dose-only effect, or another doubt; inactive means no such curve, though single readings can be large; an effect the other way counts as inactive or inconclusive. Unless noted, on the % scale 0 is the no-effect control and ±100 the full control effect; potency means the concentration at half of the fitted maximal effect.
SMILES,HT1080 IDH1KD tx,HT1080-NT tox,KB-V1 cytotox,KB-3-1 tox
Cc1ccc(SC2=C[C@@]3(O)CC[C@@H](O)[C@@](Sc4ccc(C)cc4)(C2=O)[C@H]3O)cc1,-22.1%,-26.6%,16.4µM*,u
COc1ccc(C2c3ccc4ccccc4c3Oc3ncn(CCCO)c(=N)c32)cc1OC (stereo not drawn),5.17µM*,7.31µM*,u,u
O=C(COC(=O)c1cc([N+](=O)[O-])ccc1Cl)NCCc1ccccc1,15.7%,-0.3%,i,i
C=CC[C@@H](Cc1ccc(F)cc1)C(=O)OC[C@@H]1CCCN1C(=O)[C@H](CC=C)CC(=O)N(CCO)Cc1ccccc1,-6.6%,-19.9%,20.6µM*,u
COc1cccc(/C=N/Nc2ccc(S(=O)(=O)O)cc2)c1O,0.0%,11.3%,i,i
Cc1c(/C=N\NC(=O)C2COc3ccccc3O2)c2ccccc2n1C (stereo not drawn),0.651µM*,0.651µM*,u,u
COc1ccccc1NC(=O)CC(c1ccc(OC(C)C)cc1)c1ccccc1OC (stereo not drawn),6.7%,10.0%,4.61µM*,i
OC[C@H]1O[C@@H](n2cnc3c(NCc4ccco4)ncnc32)[C@H](O)[C@@H]1O,6.51µM*,5.8µM*,i,16.4µM*
O=C(CN1C(=O)COc2ccc(S(=O)(=O)N3CCOCC3)cc21)N1CCN(c2cccc(C(F)(F)F)c2)CC1,x,x,u,i
N#C/C(=C\c1ccc(Cl)s1)C(=O)N1CCN(c2ccccc2)CC1,24.2%,23.8%,i,i
COc1cc(Nc2nc(SCC#N)nc3ccccc23)cc(OC)c1OC,-2.6%,7.1%,20.6µM*,i
CCOc1cc(C#N)c(NC(=O)c2cccnc2)cc1OCC,5.17µM*,u,u,0.651µM*
Cc1ccc(C)c(N2CCN(C(=O)CCS(=O)(=O)c3ccc4c(c3)oc(=O)n4C)CC2)c1,0.8%,-12.7%,6.51µM*!,u
CC(C)OCCCn1c(SCC(N)=O)nc2c(sc3ccccc32)c1=O,x,x,i,i
Cc1ccc2nc(NCCO)nc(-c3ccccc3)c2c1,-14.4%,-3.4%,11.6µM*,i
Cc1ccc2c(CN(C)Cc3cccc(F)c3)cc(=O)oc2c1C,-19.2%,-20.4%,i,u
Cn1c2c(c(=O)n(C)c1=O)C(C(F)(F)F)(C(F)(F)F)N=C(c1ccc(Cl)cc1)N2,7.31µM*,u,2.31µM*,2.31µM*
CCOC(=O)C1=C(c2ccccc2)NC(=S)NC1c1ccc(C)c([N+](=O)[O-])c1 (stereo not drawn),-16.4%,-20.2%,2.91µM*,i
COc1ccccc1CN(Cc1ccco1)c1cnc(S(C)(=O)=O)nc1C(=O)Nc1cc(C)ccc1C,x,x,i,i
CC(=O)OCC1(C)CN(c2ccccc2)N(C(=O)c2ccc(C(C)(C)C)cc2)C1=O (stereo not drawn),u,u,i,i
CC(=O)Nc1ccc(S(=O)(=O)NC2(C(F)(F)F)C(=O)Nc3c2c(=O)[nH]c(=O)n3-c2cccc(Cl)c2)cc1 (stereo not drawn),x,x,i,u
COc1cc(NC(=O)Cn2nc(C(F)(F)F)c(Br)c2C)cc([N+](=O)[O-])c1,-9.1%,-13.7%,18.4µM*,i
COC(=O)c1cc(=O)n(-c2ccccc2)c(=Nc2ccccc2)s1,u,u,i,u
Cc1ccccc1NC1=CC(=O)CC(C)(C)C1,1.8%,2.4%,u,i
COc1ccc(S(=O)(=O)NCCc2csc(-c3ccc(F)cc3)n2)cc1,x,x,i,u
SMILES,HT1080 IDH1KD tx,HT1080-NT tox,KB-V1 cytotox,KB-3-1 tox
COc1ccc(C/C(N)=N/n2cnnc2)cc1Cl,-0.4%,-0.8%,i,i
COc1ccc(CNC(=O)Cc2csc3nc(-c4ccc(C)cc4)cn23)cc1,x,x,i,i
CCN(C(=O)Cn1c(C(=O)OC)cc2sccc21)c1cccc(C)c1,x,x,i,i
CCNC(=S)Nc1ccc2c(c1)c(=O)n(C)n2-c1cc(C)cc(C)c1,-9.7%,0.5%,i,i
O=C(NCc1cccnc1)C1CCN(c2ccc(S(=O)(=O)N3CCOCC3)cc2Cl)CC1,u,u,i,23.1µM*
CC(C)Oc1cccc(-c2ccnc(N3CCC(C(N)=O)CC3)n2)c1,x,x,i,i
O=C(NCc1ccc(Cl)cc1)c1cnc(N2CCOCC2)c2ccccc12,x,x,i,u
CC(C)(C)c1ccc(NC(=O)c2cc(C3CCCN(S(=O)(=O)c4cccc5cccnc45)C3)on2)cc1 (stereo not drawn),u,-20.9%,23.1µM*,u
O=C(CSc1nnc(Cn2nnc3ccccc32)o1)Nc1cccc(Cl)c1,13.7%,15.4%,i,i
COc1ccc2c(c1)c1c(c(=O)n(-c3cccc(C)c3)c(=O)n1CC(=O)NCC1CCCO1)n2C (stereo not drawn),x,x,i,i
CCCC[C@H]1COCCS(=O)(=O)N1Cc1ccc(F)cc1,11.8%,0.0%,u,u
CC(=O)N1Cc2cc(C(=O)NCC(F)(F)F)nc(-c3cccc(-c4cccnc4)c3)c2[C@@H]1CCO,6.51µM*,u,i,4.11µM*
CC(C)c1nnc(N2C(=O)c3oc4ccccc4c(=O)c3C2c2ccccc2F)s1 (stereo not drawn),x,x,i,i
COc1cc(-c2cc(NC(C)=O)c3ncc(-c4cc(OC)c(OC)c(OC)c4)n3c2)cc(OC)c1OC,13µM*,23.1µM*,u,u
COc1ccccc1OCC(=O)NC1CCCCCCC1,-4.9%,-0.3%,20.6µM*,u
COc1ccc(CCNC(=O)CCc2c(C)nc3c4c(C)cc(C)nc4nn3c2C)cc1OC,x,x,i,i
Cc1cc(C(=O)COC(=O)C2=COCCO2)c(C)n1-c1ccccc1,-14.1%,7.3%,13µM*,i
N#CC1=C(SCC(=O)NC23CC4CC(CC(C4)C2)C3)NC(=O)C(C#N)C12CCCCC2 (stereo not drawn),u,u,11.6µM*,u
CC(C)(C)OC(=O)NS(=O)(=O)NOCc1ccccc1,x,x,i,i
